# In PubChem BioAssay AID504332 (National Center for Advancing Translational Sciences (NCATS), 2011):
# Hit rate of the full screen: of about 350,000 compounds, about 31,000 (8.9%) were called active. Another 15% or so got no clear call; they are omitted. Calls follow the shape of the dose curve; as a rule, active = well fitted inhibition curve with a large enough effect; inconclusive = small, poorly fitted or top-dose-only effect; inactive = no such curve, though single readings can be large or run the other way. For the sample, actives were picked, then their nearest neighbours and some compounds at random.
# Target: Histone-lysine N-methyltransferase EHMT2 (Homo sapiens) (UniProt Q96KQ7)
# Assay: qHTS Assay for Inhibitors of Histone Lysine Methyltransferase G9a; also: nearly all actives have a fitted effect of over 75% in size
# Details: G9a H3K9 monomethylation, AlphaScreen, 2 h; series mostly up to 59 µM; activity, negative = inhibition: at the top concentration
# Procedure, shortened: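 Step 1: enzyme (final 20 nM) with compound, 15 min RT. Step 2: substrate peptide 500 nM and SAM 20 uM, 2 h RT. Step 3: anti-H3K9me1 antibody and AlphaScreen beads, 10 min, then plate read.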
# % is scaled to controls: 0 for no effect and ±100 for the full control effect; potency is read from the fitted curve at half-maximal effect.
# Histone-lysine N-methyltransferase EHMT2 (Homo sapiens), sequence (Q96KQ7 913-1193 limits assumed): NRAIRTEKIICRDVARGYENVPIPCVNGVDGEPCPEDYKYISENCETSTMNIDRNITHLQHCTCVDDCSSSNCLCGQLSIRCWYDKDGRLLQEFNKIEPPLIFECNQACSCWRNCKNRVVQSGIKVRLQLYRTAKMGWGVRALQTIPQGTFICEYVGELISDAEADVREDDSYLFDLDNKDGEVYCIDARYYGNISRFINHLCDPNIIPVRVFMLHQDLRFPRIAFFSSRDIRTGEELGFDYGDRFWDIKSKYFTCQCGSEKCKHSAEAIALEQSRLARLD
SMILES,"activity, negative = inhibition",Potency
O=C(Nc1ccc2nc(SCC(=O)N3CCCc4ccccc43)sc2c1)c1ccc(Cl)cc1,-5.84% (inactive),–
CC(NS(=O)(=O)c1ccc(OCC(=O)N2CCCC2)cc1)c1ccccc1 (centres undefined),3.21% [at 102 µM] (inactive),–
CC1CN(CC(=O)NC(C)c2ccccc2)CC(C)O1 (centres undefined),-10.2% [at 102 µM] (inactive),–
CN(C(=O)CSc1nnc(-c2ccc3c(c2)OCO3)o1)C1CCS(=O)(=O)C1 (centres undefined),23.8% [at 12.7 µM] (inactive),–
Cc1ccc(N2CC(C(=O)N3CCC4(CC3)CC(=O)c3ccccc3O4)CC2=O)cc1C (centres undefined),6.18% [at 0.501 µM] (inactive),–
Cc1c(C(=O)N2CCOCC2)[nH]c2ccc(OCc3ccccc3)cc12,-37.5% [at 12.7 µM] (inactive),–
Cc1ccc(NC(=S)N(Cc2ccco2)C(C)c2cccs2)cc1 (centres undefined),18.1% (inactive),–
Cc1cccc(C(C)C)c1NC(=O)COC(=O)C1CC(=O)N(Cc2ccccc2)C1 (centres undefined),7.15% [at 0.501 µM] (inactive),–
Cc1ccccc1OCCC(=O)OCC(=O)NCCc1ccc(S(N)(=O)=O)cc1,-2.83% [at 12.7 µM] (inactive),–
Cc1ccc2nc(-c3ccncc3)cc(C(=O)Nc3ccncc3)c2c1,-0.776% [at 102 µM] (inactive),–
Cc1cccc(NC(=S)NCc2ccc3[nH]c4c(c3c2)CCCC4)c1,–,39.8 µM (active)
CC(=O)N1CCc2cc(S(=O)(=O)NC3CCCCC3)ccc21,-3.98% [at 102 µM] (inactive),–
CCOc1ccccc1N(C)C(=O)c1cc2c(s1)-c1ccccc1OC2,19.4% (inactive),–
C=CCn1c(SCC(=O)NCc2ccccc2)nnc1-c1cc(Br)ccc1O,–,10 µM (active)
CSc1nccc(NC(=O)c2ccc(C(C)(C)C)cc2)n1,15.8% [at 0.501 µM] (inactive),–
COc1cc(NS(=O)(=O)c2cccs2)cc(OC)c1,14.3% (inactive),–
COc1cc(-c2n[nH]c(=S)n2Cc2ccccc2)cc(OC)c1OC,–,3.55 µM (active)
COc1cc(C2C(C(=O)c3ccco3)=C(O)C(=O)N2c2cc(C)on2)ccc1OCc1ccccc1 (centres undefined),-10.4% [at 102 µM] (inactive),–
O=C(CSc1cccc[n+]1[O-])NCCCc1ccccc1,4.67% [at 102 µM] (inactive),–
Cc1cc(NS(=O)(=O)c2ccc(NC(=O)c3ccccc3C)cc2)nc(C)n1,2.07% (inactive),–
FC(F)(F)c1ccc(-n2cn[nH]c2=S)cc1,–,8.91 µM (active)
COc1ccc(-c2nc(CN3CCC(C(=O)NCCN(CC(C)C)CC(C)C)CC3)c(C)o2)cc1OC,-43.1% (inactive),–
O=C(CCNC(=O)c1ccccc1Cl)NCc1ccco1,4% [at 12.7 µM] (inactive),–
COc1ccc(OC)c2[nH]c(=O)c(CCNC(=O)C(=O)c3c[nH]c4ccccc34)cc12,–,50.1 µM (active)
CC(C)CC(=O)N1CCN(Cc2cccc(Cl)c2)CC1,–,22.4 µM (active)

SMILES,"activity, negative = inhibition",Potency
CC(=O)CCC(=O)c1ccc2ccccc2c1,18.9% (inactive),–
COc1ccc(CNC(=O)CSc2n[nH]c(-c3ccc(F)cc3)n2)cc1,0.544% (inactive),–
Cn1c(=O)c2cn(-c3cccc4ccccc34)cc2n(C)c1=O,5.87% [at 2.33 µM] (inactive),–
CN(CCO)S(=O)(=O)c1ccc2c(c1)C(=O)c1cc(S(=O)(=O)N(C)CCO)ccc1-2,6.15% [at 0.501 µM] (inactive),–
CCCCN(C)c1nnc(NC(=O)Nc2ccc(Br)c(C)c2)s1,-8.76% (inactive),–
COc1ccc(C(CC(=O)N2CCN(c3ccccc3)CC2)c2c(O)cc(OC)cc2OC)cc1 (centres undefined),-0.615% [at 12.7 µM] (inactive),–
COc1ccc(N2C(=O)CC(N3CCC(C(N)=O)CC3)C2=O)cc1 (centres undefined),–,14.1 µM (active)
COc1ccc(/C=N/Nc2cc(N3CCOCC3)nc(C)n2)c(OC)c1,-10.8% [at 102 µM] (inactive),–
O=C(CP(=O)(c1ccccc1)c1ccccc1)N1CCOCC1,71.6% [at 102 µM] (inactive),–
Cc1ccc(NC(=S)NC2CCCC2)cc1,23.8% [at 0.501 µM] (inactive),–
Cc1cc(=O)[nH]c(SCc2cc(Cl)ccc2OC(F)F)n1,-5.52% [at 102 µM] (inactive),–
COc1ccc(CNC(=O)/C(C#N)=C/c2cccc(OC)c2OC)cc1,44% [at 0.501 µM] (inactive),–
CN1CCN(c2ccc([N+](=O)[O-])c(Sc3nc4ccccc4[nH]3)c2)CC1,–,10 µM (active)
CC1CCN(CC(O)COc2ccc(C(=O)c3ccccc3)cc2)CC1 (centres undefined),3.75% [at 0.501 µM] (inactive),–
CNC(=S)NNC(=O)c1ccc(N(C)C)cc1,-38.7% [at 102 µM] (inactive),–
Cc1ccc(-c2nn(CCC(=O)Nc3ccc(OC(F)(F)F)cc3)c(=O)c3ccccc23)cc1,1.21% (inactive),–
COc1ccc(CCNC(=O)C(=O)NCC(c2ccco2)S(=O)(=O)c2cccs2)cc1OC (centres undefined),-0.762% (inactive),–
OCCCNC(c1ccccc1)c1ccc(O)cc1 (centres undefined),–,11.2 µM (active)
CCOc1ccc(Nc2nc3c(S(=O)(=O)c4cccc(Cl)c4)nnn3c3ccsc23)cc1,7.88% (inactive),–
O=S1(=O)CCN2C(=N1)SC1=C2CCN(Cc2ccccc2)C1,–,20 µM (active)
COc1cccc(NC(=O)CN(C)CC(=O)c2c(N)n(Cc3ccccc3)c(=O)n(C)c2=O)c1,-2.39% [at 2.33 µM] (inactive),–
CCOc1ncccc1C(=O)NNC(=O)c1cccc(S(=O)(=O)Nc2ccccc2OC)c1,-0.541% [at 102 µM] (inactive),–
O=C(C1CCN(C2CCN(Cc3cccc4c3OCO4)CC2)CC1)N1CCOCC1,7.97% [at 102 µM] (inactive),–
CCOc1ccccc1/C=N/NC(=O)CNC(=O)COc1ccccc1,1.78% [at 102 µM] (inactive),–
O=C(CN1CCCSc2ccccc21)N1CCN(S(=O)(=O)c2ccccc2)CC1,–,56.2 µM (active)

SMILES,"activity, negative = inhibition",Potency
COCCNc1cc(NCCOC)c([N+](=O)[O-])cc1[N+](=O)[O-],-5.08% (inactive),–
COc1ccc(S(=O)(=O)N2CCN(C(C)C(=O)Nc3ccc(C(C)C)cc3)CC2)cc1 (centres undefined),-8.74% (inactive),–
Cn1c(=O)oc2cc(S(=O)(=O)CCC(=O)NCCc3ccc(Cl)cc3)ccc21,3.51% (inactive),–
COc1ccc(Br)cc1/C=N/n1c(C)nnc1C,4.01% (inactive),–
O=C(CCNS(=O)(=O)c1ccccc1C(F)(F)F)Nc1ccncc1,-8.2% [at 12.7 µM] (inactive),–
CCOC(=O)c1ccc(N2C(=O)CC(N3CCC(C(=O)OCC)CC3)C2=O)cc1 (centres undefined),–,35.5 µM (active)
CCCCN(C(=O)CCNC(=O)NC12CC3CC(CC(C3)C1)C2)c1c(N)n(CCCC)c(=O)[nH]c1=O,-3.13% [at 0.501 µM] (inactive),–
Cc1ccc(O)c(NC(=O)c2cc(-c3ccc(F)cc3)no2)c1,–,8.91 µM (active)
CCOC(=O)c1[nH]c(C)c(CCC(=O)NCc2ccccc2C)c1C,13.7% (inactive),–
Cc1cccc(N2CCN(C(=O)/C=C/c3ccco3)CC2)c1C,–,11.2 µM (active)
CC(=O)Nc1cccc(-c2csc(Nc3cccc(C)n3)n2)c1,-3.54% [at 0.0925 µM] (inactive),–
COc1cccc(-c2nc3n(n2)C(c2ccccc2Cl)C(C(N)=O)=C(C)N3)c1 (centres undefined),4.56% (inactive),–
O=C(Nc1ccc(NC(=O)c2ccc3c(c2)OCO3)cc1)c1cccc(Cl)c1,0.511% [at 12.7 µM] (inactive),–
O=c1c2cccnc2n(Cc2cccc(F)c2)c(=O)n1Cc1ccccc1Cl,43.8% (inactive),–
CN(Cc1cccs1)C(=O)CN1C(=O)c2ccccc2S1(=O)=O,-6.03% [at 2.33 µM] (inactive),–
O=C(NCC1CCCO1)c1ccc(S(=O)(=O)Nc2ccc(F)cc2)cc1 (centres undefined),-38.7% [at 102 µM] (inactive),–
CCOc1ccc(CN2CCN(Cc3c[nH]c4ccccc34)CC2)cc1,25.4% [at 2.33 µM] (inactive),–
CCCCN(C(=O)c1ccc2ccccc2c1)c1c(N)n(CCCC)c(=O)[nH]c1=O,-3.76% (inactive),–
COc1ccc(-n2nc(C(=O)NCCc3ccc(Cl)cc3)c3c4ccccc4n(C)c3c2=O)cc1Cl,3.47% (inactive),–
CC(C)n1c(SCC(=O)Nc2ccccc2N2CCCCC2)nc2c1c(=O)n(C)c(=O)n2C,5.12% (inactive),–
CCOc1ccc(N(CC(=O)NCC2CCCO2)S(=O)(=O)c2ccc(C)cc2)cc1 (centres undefined),–,50.1 µM (active)
O=C(c1cccnc1NCc1ccccc1)N1CCOCC1,-30.2% (inactive),–
CCCCSc1nc2ccccc2[nH]1,15.5% [at 102 µM] (inactive),–
O=C(COC(=O)c1ncc(Cl)c(Cl)c1Cl)NC1CCS(=O)(=O)C1 (centres undefined),3.15% [at 12.7 µM] (inactive),–
Cc1ccc(CCNC(=O)c2ccc3c(c2)nc2n3CCC(C)C2)cc1 (centres undefined),7.37% (inactive),–

SMILES,"activity, negative = inhibition",Potency
COc1ccc(-c2nnc(SC(=O)N3c4ccccc4Sc4ccccc43)o2)cc1,–,17.8 µM (active)
COc1ccc2cc(C(=O)O)n(CC(=O)c3ccccc3)c2c1,–,inactive
O=C(Nc1ccccc1)N1CCN(C(=O)Nc2ccccc2)CC1,6.73% [at 102 µM] (inactive),–
CCc1ccc2ncc3c(-c4ccc(C)cc4)nn(CC(=O)NCc4ccccc4)c3c2c1,-1.45% (inactive),–
N#Cc1ccc(-c2cccs2)nc1SCc1ccc(Br)cc1,49.5% (inactive),–
O=C(/C=C/c1cccc([N+](=O)[O-])c1)OCC(=O)N1CCOCC1,12.5% [at 12.7 µM] (inactive),–
COC(=O)Cn1cc(C(=O)c2cccs2)c2ccccc21,10.8% [at 12.7 µM] (inactive),–
COc1ccc(S(=O)(=O)NCC(c2ccc(N(C)C)cc2)N2CCc3ccccc32)cc1OC (centres undefined),–,14.1 µM (active)
O=C(OCC(=O)N1CCCC1=O)c1cc(S(=O)(=O)N2CCOCC2)ccc1Cl,-46.3% [at 102 µM] (inactive),–
Cc1ccccc1-c1nc2scc(CCNC(=O)C(=O)Nc3ccc(F)cc3F)n2n1,5.22% (inactive),–
Cn1c(=O)nc2n(-c3ccc(Br)cc3)c3cccc(Cl)c3cc-2c1=O,-6.92% (inactive),–
COc1ccccc1CNC(=O)CCCCn1c(=O)c2ccccc2n(CC(=O)Nc2cc(Cl)ccc2C)c1=O,-19.7% (inactive),–
CCCc1cc(=O)[nH]c(SCC(=O)Nc2sc3c(c2C#N)CCCC3)n1,4.02% [at 102 µM] (inactive),–
C=CCn1c(-c2sc(-c3ccccc3)nc2C)n[nH]c1=S,–,3.16 µM (active)
CCN1CCN(CCNC(=O)c2ccc3c(c2)NC(=O)/C(=C\c2ccc(OC)c(OC)c2)S3)CC1,4.92% [at 0.0925 µM] (inactive),–
COc1cc(C2/C(=C(\O)c3ccc4c(c3)CC(C)O4)C(=O)C(=O)N2c2nnc(C)s2)cc(OC)c1OC (centres undefined),–,44.7 µM (active)
O=C(C1CCCN(S(=O)(=O)c2ccc([N+](=O)[O-])cc2)C1)N1CCCCC1 (centres undefined),64.4% [at 102 µM] (inactive),–
O=C(Cn1c(=O)n(Cc2ccccc2)c(=O)c2sc3ccccc3c21)Nc1ccccc1F,7.47% (inactive),–
CC(=O)N1CCCc2ccc(NS(=O)(=O)c3ccc(F)cc3F)cc21,-4.23% [at 12.7 µM] (inactive),–
CCc1nn(CC(=O)N2CCN(c3ccc(Cl)cc3)CC2)c(=O)c2cc3occc3n12,-0.323% (inactive),–
c1nc(COc2nsnc2N2CCOCC2)cs1,15.5% [at 2.33 µM] (inactive),–
COc1ccccc1C(=O)N(Cc1ccc(C)o1)C1CCS(=O)(=O)C1 (centres undefined),76.1% [at 102 µM] (inactive),–
COc1ccc(CNC(=O)COc2ccccc2C(=O)c2cnn(-c3ccccc3)c2)cc1OC,13.3% [at 12.7 µM] (inactive),–
CCOc1cc(-c2nnc(SCC(=O)NC3CCCC3)nc2-c2ccc(OC)c(OCC)c2)ccc1OC,–,11.2 µM (active)
